Laboratory results: PubChem BioAssay AID1159580 (chemical genetic matrix, 2015)
“And” between values parts separate entries of the source, which are not always exact repeats. Equal values may be shown once. Screen size: about 5,500 compounds; about 2,000 (36%) were called active. About 18% were inconclusive and are not listed. Rule as the data show it: active = normalized growth mostly below about 0.91 (no sharp cut-off); inconclusive = no clear call, values can overlap the other calls; inactive = mostly above about 0.92. This is one part of the list.

Assay: chemical genetic growth profiling, strain panel (AID 1159580);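 also: tested at 20 µM; growth read once vehicle control cultures reached saturation at 30 °C; 1 = growth at the plate median or of vehicle wells; lower values mean less growth of the strain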
Conditions: S. cerevisiae deletion strains, growth OD

Measured: normalized growth

NCCCC[C@H](N[C@@H](CCc1ccccc1)C(=O)O)C(=O)N1CCC[C@H]1C(=O)O
inactive: locus YAL021C, strain ccr4, stronger effect = lower value 1.01 | locus YAL026C, strain drs2, stronger effect = lower value 1.02 | locus YAL030W, strain snc1, stronger effect = lower value 0.978 | locus YBL061C, strain skt5, stronger effect = lower value 1.01 | locus YBR009C, strain hhf1, stronger effect = lower value 0.98 | locus YBR021W, strain FUR4, stronger effect = lower value 1.01 | locus YBR023C, strain chs3, stronger effect = lower value 0.998 | locus YBR171W, strain sec66, stronger effect = lower value 1.02 | locus YBR229C, strain ROT2, stronger effect = lower value 0.962 | locus YBR231C, strain swc5, stronger effect = lower value 1.01 | locus YBR279W, strain paf1, stronger effect = lower value 0.998 | locus YCL011C, strain gbp2, stronger effect = lower value 0.997 | locus YCL016C, strain dcc1, stronger effect = lower value 0.99 | locus YCL029C, strain bik1, stronger effect = lower value 0.992 | locus YCL069W, strain vba3, stronger effect = lower value 1.03 | locus YCR088W, strain abp1, stronger effect = lower value 1.03 | locus YDL005C, strain med2, stronger effect = lower value 1.03 | locus YDL035C, strain GPR1, stronger effect = lower value 0.995 | locus YDL040C, strain nat1, stronger effect = lower value 0.998 | locus YDL074C, strain BRE1, stronger effect = lower value 0.932 | locus YDL101C, strain DUN1, stronger effect = lower value 0.982 | locus YDL134C, strain PPH21, stronger effect = lower value 1 | locus YDL185W, strain tfp1, stronger effect = lower value 0.989 | locus YDL192W, strain arf1, stronger effect = lower value 0.992 | locus YDR001C, strain nth1, stronger effect = lower value 1.01 | locus YDR069C, strain doa4, stronger effect = lower value 0.935 | locus YDR101C, strain arx1, stronger effect = lower value 0.995 | locus YDR137W, strain rgp1, stronger effect = lower value 0.994 | locus YDR150W, strain NUM1, stronger effect = lower value 0.99 | locus YDR159W, strain sac3, stronger effect = lower value 0.923 | locus YDR162C, strain NBP2, stronger effect = lower value 0.994 | locus YDR195W, strain ref2 0.987 | locus YDR297W, strain sur2, stronger effect = lower value 0.979 | locus YDR318W, strain mcm21, stronger effect = lower value 1 | locus YDR334W, strain swr1, stronger effect = lower value 1.01 | locus YDR335W, strain msn5, stronger effect = lower value 0.972 | locus YDR388W, stronger effect = lower value 0.993 | locus YDR392W, strain spt3, stronger effect = lower value 1.01 | locus YDR502C, strain sam2, stronger effect = lower value 0.999 | locus YEL003W, strain gim4, stronger effect = lower value 1.02 | locus YEL037C, strain rad23, stronger effect = lower value 1.01 | locus YEL061C, strain CIN8 (second series), stronger effect = lower value 1.02 | locus YEL061C, strain CIN8, stronger effect = lower value 0.978 | locus YER015W, strain faa2, stronger effect = lower value 1 | locus YER016W, strain bim1, stronger effect = lower value 0.997 | locus YER110C, stronger effect = lower value 0.989 | locus YER111C, strain swi4, stronger effect = lower value 1.02 | locus YER155C, strain BEM2 (second series), stronger effect = lower value 0.994 | locus YER155C, strain BEM2, stronger effect = lower value 0.996 | locus YER167W, strain BCK2, stronger effect = lower value 0.989 | locus YFR010W, strain ubp6, stronger effect = lower value 1.01 | locus YGL078C, strain dbp3, stronger effect = lower value 1 | locus YGL086W, strain mad1, stronger effect = lower value 0.982 | locus YGL167C, strain pmr1, stronger effect = lower value 1.01 | locus YGL173C, strain kem1, stronger effect = lower value 1.04 | locus YGL227W, strain vid30, stronger effect = lower value 1.01 | locus YGL240W, strain doc1, stronger effect = lower value 0.92 | locus YGL248W, strain PDE1, stronger effect = lower value 0.966 | locus YGL253W, strain hxk2, stronger effect = lower value 0.971 | locus YGR135W, strain pre9, stronger effect = lower value 1.01 | locus YGR252W, strain gcn5, stronger effect = lower value 1.02 | locus YHR013C, strain ard1, stronger effect = lower value 1.01 | locus YHR027C, strain rpn1, stronger effect = lower value 0.985 | locus YHR030C, strain SLT2, stronger effect = lower value 0.996 and 1.03 | locus YHR079C, strain IRE1 (second series), stronger effect = lower value 0.999 | locus YHR079C, strain IRE1, stronger effect = lower value 1.05 | locus YHR094C, strain hxt1, stronger effect = lower value 0.995 | locus YHR129C, strain ARP1, stronger effect = lower value 0.997 | locus YHR142W, strain chs7, stronger effect = lower value 1.03 | locus YHR200W, strain rpn10, stronger effect = lower value 1 | locus YIL066C, strain RNR3, stronger effect = lower value 0.973 | locus YIL073C, strain SPO22, stronger effect = lower value 1.06 | locus YIL125W, strain kgd1, stronger effect = lower value 0.993 | locus YIR030C, strain dcg1, stronger effect = lower value 0.993 | locus YJL092W, strain hpr5, stronger effect = lower value 1.02 | locus YJL095W, strain BCK1 (second series), stronger effect = lower value 0.972 | locus YJL095W, strain BCK1, stronger effect = lower value 0.968 and 1.01 | locus YJL115W, strain asf1, stronger effect = lower value 1.01 | locus YJL129C, strain trk1, stronger effect = lower value 1.04 | locus YJL134W, strain LCB3, stronger effect = lower value 0.994 | locus YJL154C, strain vps35, stronger effect = lower value 1.03 | locus YJL164C, strain tpk1, stronger effect = lower value 1.02 | locus YJL166W, strain qcr8, stronger effect = lower value 0.989 | locus YJL168C, strain set2, stronger effect = lower value 0.995 | locus YJL187C, strain SWE1 (second series), stronger effect = lower value 0.971 | locus YJR043C, strain POL32, stronger effect = lower value 0.986 | locus YJR066W, strain TOR1, stronger effect = lower value 0.969 | locus YJR075W, strain HOC1, stronger effect = lower value 0.979
